From PubChem BioAssay (NCI)
Compounds without any hit were thinned out: in the full panel of roughly 79,000, 15% have a hit. Calls of active or inactive are those of the source. Rule as the data show it: active = growth inhibition above about 70%; inactive = the rest.

Assays:
[1] = NCI Yeast Anticancer Drug Screen. Data for the rad50 strain (AID 155);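 also: 0% = growth of vehicle-only cultures of the same strain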; details: S. cerevisiae rad50 strain growth inhibition; at 50.0 µM; hits give high values
Procedure, shortened: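 Readout: growth inhibition relative to vehicle-treated cultures. Compound exposure was carried out in a genetically defined yeast strain deficient in DNA damage repair.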

[2] = NCI Yeast Anticancer Drug Screen. Data for the mec2-1 strain (AID 157); details: S. cerevisiae mec2-1 strain, at 50.0 µM, hits give high values
Procedure, shortened: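 Strain: mec2-1 (DNA repair/cell cycle alteration). Compound exposure, then growth measured; inhibition expressed relative to vehicle.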

[3] = NCI Yeast Anticancer Drug Screen. Data for the sgs1 mgt1 strain (AID 161);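 also: 0% = growth of cultures given vehicle only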; details: S. cerevisiae sgs1 mgt1 strain, at 50.0 µM, hits give high values
Procedure, shortened: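 Mutant yeast exposed to compound; growth scored against vehicle-only wells.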

[4] = NCI Yeast Anticancer Drug Screen. Data for the cln2 rad14 strain (AID 165);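 also: 0% = growth equal to vehicle treated cultures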; details: S. cerevisiae cln2 rad14 strain, at 50.0 µM, hits give high values
Procedure, shortened: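 Compounds are applied to the cln2 rad14 yeast strain, and growth is then compared with that of vehicle-treated cultures to give inhibition.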

[5] = NCI Yeast Anticancer Drug Screen. Data for the bub3 strain (AID 167); details: S. cerevisiae bub3 mutant strain, at 50.0 µM, hits give high values
Procedure, shortened: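 Readout: yeast growth inhibition, expressed relative to vehicle-only wells. The test organism is a mutant strain from a panel with lesions in DNA repair or checkpoint genes.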

[6] = NCI Yeast Anticancer Drug Screen. Data for the mlh1 rad18 strain (AID 175); details: S. cerevisiae mlh1 rad18 strain growth inhibition; at 50.0 µM; hits give high values
Procedure, shortened: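 Read-out is yeast growth inhibition, calculated against vehicle-only controls. The compound was applied to a strain engineered with DNA damage repair alterations.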

Measured: growth inhibition

CCOC(=O)C1CC(=O)C2/C(=C(\O)c3ccccc3)C=C([N+](=O)[O-])C1C2[N+](=O)[O-] (stereo not drawn)
inactive: [1] 3% | [2] 3.65% | [3] -13.6% | [4] -1.25% | [5] 3.6% | [6] -1.2%

NC(=O)c1ccccc1OC(=O)Nc1ccccc1
inactive: [1] 16.6% | [2] 7.5% | [3] 5.1% | [4] 17.2% | [5] 22.1% | [6] 10.8%

CC(C)c1ccc2c(c1)C=C1OC(=O)[C@]3(C)CCC[C@@]2(C)C13 (stereo partly drawn)
inactive: [1] 35.1% | [2] 21.9% | [3] 54.2% | [4] 40% | [5] 26.4% | [6] 17.1%

CCCCCCCOc1ccc(C2=C(c3ccccc3)C(=O)C(c3ccccc3)=C2c2ccccc2)cc1
inactive: [1] 22.4% | [2] 3.3% | [3] 8.3% | [4] 15.9% | [5] 3.95% | [6] 2.4%

CC(=O)C(N=Nc1nc2ccccc2[nH]1)C(C)=O
inactive: [1] 27.1% | [2] 14.1% | [3] -1.8% | [4] 15.2% | [5] 47.9% | [6] 32.5%

CC(=O)N(C(=O)CC(=O)NN)c1ccc(Cl)cc1
inactive: [1] -19.1% | [2] -21.3% | [3] 3.65% | [4] 26.3% | [5] 6.95% | [6] 26%

Nc1ccc(C(=O)Nc2nccs2)cc1
inactive: [1] 8.4% | [2] 12.6% | [3] 6.8% | [4] -19.8% | [5] 14.6% | [6] 4.75%

N#CCCn1ncc(C#N)c1N
inactive: [1] 3.4% | [2] -7.95% | [3] -1.5% | [4] -38.5% | [5] -2.5% | [6] 8.5%

O=C(O)c1c[n+]([O-])ccc1Cl
inactive: [1] 12.8% | [2] -0.9% | [3] -8% | [4] -42% | [5] -8.2% | [6] 27.1%

c1ccc(-c2cc(-c3ccccc3)nc(-c3ccncc3)c2)cc1
inactive: [1] -16.1% | [2] -35.3% | [3] 2.9% | [4] 13.8% | [5] 1.55% | [6] -63.7%

NC(=S)N/N=C(\c1ccccc1)c1cccc2ccccc12
inactive: [1] 5.1% | [2] 50.7% | [3] 59% | [4] -35.3% | [5] 58.5% | [6] 33.5%

CNCCC(=O)C1CCC(OC)CC1 (stereo not drawn)
inactive: [1] 26.2% | [2] -3% | [3] 2.1% | [4] -49.5% | [5] 5.45% | [6] -8.45%

CC1(C)OCC(C2OC(C)(C)OC2C(CO)Nc2ccc([N+](=O)[O-])cc2[N+](=O)[O-])O1 (stereo not drawn)
inactive: [1] 53% | [2] 21.4% | [3] 59.1% | [4] 41.4% | [5] 11.2% | [6] 49.1%

CCCCOC(=O)c1cccc2c1-c1ccccc1C2=O
inactive: [1] 9.75% | [2] -6.55% | [3] -2% | [4] -14.9% | [5] 13.8% | [6] -0.7%

CCOC(=O)NC(Nc1cccc(F)c1)(C(F)(F)F)C(F)(F)F
inactive: [1] 16.8% | [2] -9.05% | [3] -22.4% | [4] 20.9% | [5] -12.3% | [6] 4.9%

CCCCCC#CC(=O)OC
inactive: [1] -14.8% | [2] 1.45% | [3] -17.4% | [4] 9.95% | [5] -2.2% | [6] 2.75%

Cc1cccc(NC(=O)c2cccc(C(=O)Nc3cccc(C)c3C)c2)c1C
inactive: [1] -12.4% | [2] 0.6% | [3] 17.6% | [4] -15.9% | [5] 5.2% | [6] -21.9%

OC12c3ccccc3C1CCCCCC21OCCCO1 (stereo not drawn)
inactive: [1] -9.4% | [2] -27.8% | [3] -31.8% | [4] -17.4% | [5] -8.4% | [6] -19.9%

CC(=O)Nc1ccc2ccccc2c1SC1CC(=O)N(c2ccccc2)C1=O (stereo not drawn)
inactive: [1] -24.1% | [2] -3% | [3] -26.2% | [4] -23.4% | [5] -15.8% | [6] -20.6%

NC(CO)C(=O)NCCS(=O)(=O)O (stereo not drawn)
inactive: [1] -10.7% | [2] 9.6% | [3] -3.7% | [4] 22.1% | [5] -7.05% | [6] -6.95%

COc1ccc2c(c1)CCc1nc(N)nc(N)c1-2
inactive: [1] -3.9% | [2] 4.1% | [3] -14.2% | [4] -40.5% | [5] -16.1% | [6] 11.8%

Cc1ccc(S(=O)(=O)CCCCS(=O)(=O)c2ccc(C)cc2)cc1
inactive: [1] 1.8% | [2] 4.35% | [3] -7.1% | [4] -62.4% | [5] -27.2% | [6] 2.3%

O=C(/C=C\c1ccccc1)c1ccc(-c2ccc([N+](=O)[O-])cc2)cc1
inactive: [1] 10.4% | [2] 11.4% | [3] 9.05% | [4] -3.65% | [5] 4.8% | [6] 22.6%

O=S1(=O)CC(N2CCCCC2)C2=C(O1)c1ccccc1N(c1ccccc1)C2 (stereo not drawn)
inactive: [1] 1.8% | [2] -16.9% | [3] -11.1% | [4] 16.9% | [5] -0.4% | [6] -26.1%

CCCCCCCCCCOc1ccc(C2=C(c3ccccc3)C(=O)C(c3ccccc3)=C2c2ccccc2)cc1
inactive: [1] 25.3% | [2] 10.4% | [3] 17.4% | [4] 14.9% | [5] -5.3% | [6] 3.6%

O=C1CC(C2(O)C(=O)Nc3ccc([N+](=O)[O-])cc32)c2ccccc21 (stereo not drawn)
inactive: [1] -22% | [2] -19.1% | [3] -9.65% | [4] -5.4% | [5] 11.2% | [6] -39.4%

Cn1c2ccccc2n2c(=O)c3c(c(C#N)c12)CCCC3
inactive: [1] -31.1% | [2] -35.2% | [3] -3.1% | [4] -0.35% | [5] -20.6% | [6] -21.7%

O=C(O)C1=C(O)CCN=C1
inactive: [1] -24.1% | [2] 2.7% | [3] 11% | [4] -10.8% | [5] -3.95% | [6] 27.1%

O=NNc1ccc(Sc2ccc(NN=O)nc2)cc1
inactive: [1] 4.65% | [2] -7.4% | [3] 8.45% | [4] 17% | [5] -3.15% | [6] 21.9%

COc1cc(OC2OC(CO)C(O)C(O)C2O)c2c(O)c3c(=O)cc(C)oc3cc2c1 (stereo not drawn)
inactive: [1] 12.8% | [2] 19.4% | [3] 2.05% | [4] 20.7% | [5] 2.55% | [6] 3.8%

NC1CCCCCC1
inactive: [1] 2.95% | [2] -7.25% | [3] 0.8% | [4] 3.25% | [5] 8.45% | [6] -2.4%

CC1=CC(c2ccccc2)(c2ccccc2)c2ccccc21
inactive: [1] 0.1% | [2] 3% | [3] 5% | [4] -19.1% | [5] 1.7% | [6] -17.4%

CCC(CC)c1nc2c([nH]1)c(=O)n(C)c(=O)n2C
inactive: [1] -34% | [2] 8.1% | [3] 5.3% | [4] -32.5% | [5] -7.2% | [6] -10.3%

CCC(=N\NC(N)=S)/C(C)=N/O
inactive: [1] -2.35% | [2] 6.3% | [3] 19.4% | [4] 15.2% | [5] 14.3% | [6] 16.3%

CCC(=O)Oc1ccc[nH]c1=O
inactive: [1] 1.8% | [2] 21.2% | [3] 4.95% | [4] 24.6% | [5] 9.95% | [6] 14.2%

N/N=C(/c1ccc(Cl)cc1)N1CCOCC1
inactive: [1] 15.4% | [2] 1.1% | [3] 3.8% | [4] -8.6% | [5] -18% | [6] 5.35%

CCCOC1(C)Oc2cc3c(cc2C(c2cc(OC)c(OC)c(OC)c2)C1C)OCO3 (stereo not drawn)
inactive: [1] 10.3% | [2] 2.7% | [3] -4.4% | [4] 45.4% | [5] 18.6% | [6] 14.7%

CC1CCC2CCCCC2/C1=N\NC(N)=O (stereo not drawn)
inactive: [1] -10.8% | [2] -3.9% | [3] 3.95% | [4] 2.35% | [5] 0.25% | [6] -16.7%
